About 83,000 compounds went through this panel and 20% of them were active in at least one assay; those are over-represented in the sample as a whole.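 Single-dose data. Exposure time 48 hours. Values below 10 considered active.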 A number with no mark means an inactive call. Activity calls are given as the source filed them.

Test in all cases: NCI-60 one-dose screen, 48 h (100 = growth as untreated, 0 = no growth, -100 = all killed)
Holding throughout (settings): 10 µM unless noted

Test [1] concerns HCT-15 colon.
The test system of test [2] is HT29 colon.
Test [3] deals with SNB-75 CNS.
The subject of test [4] is SNB-19 CNS.
Test [5] has as its system PC-3 prostate.
The subject of test [6] is SK-MEL-5 melanoma.
Test [7] relates to UACC-62 melanoma.
Test [8] concerns LOX IMVI melanoma.
Test [9] deals with SK-MEL-28 melanoma.
Test [10] relates to SK-MEL-2 melanoma.
For test [11], the system named is EKVX NSCLC.
The subject of test [12] is SN12C renal.
Test [13] has as its system UO-31 renal.
Test [14] deals with TK-10 renal.
For test [15], the system named is ACHN renal.
The test system of test [16] is CAKI-1 renal.
The subject of test [17] is A498 renal.
Test [18] concerns CCRF-CEM leukemia.
Test [19] deals with MOLT-4 leukemia.

Regarding `COc1ccc(C2c3[nH]c4ccc(Cl)cc4c3CCN2c2oc(CO)nc2C#N)cc1` (stereo not drawn), the growth in test [1] was 22.2%; in test [2], 22.9%; in test [3], 46.5%; in [4], 51.9%; in test [5], 41.3%; in test [6] it was 29.7%. Besides, the growth in [7] was 39.3%; in [8], 24.2%; in test [9] it was 60.1%; in [10], 81.6%; in [11] it was 59.4%; in test [12], 66.4%. The growth in [13] was 54%; in [14] it was 93.9%; in test [15] it was 45.3%; in [16], 36.5%; in test [17], 68.7%; in test [18] it was 37.3%. Besides, the growth in test [19] was 29.3%.
For `CCOC(=O)c1ccccc1NC1=C(Cl)C(=O)c2nc(C)ccc2C1=O`, the growth in [1] is 91.7%; in test [2], 112%; in test [3], 81.1%; in test [4], 92.8%; in test [5], 96.8%; in test [6], 99.9%. Moreover, the growth in [7] is 95%; in [8], 98.7%; in test [9] it was 107%; in test [10], 112%; in test [11], 95.1%; in [12] it was 88.2%. For the same compound, the growth in test [13] is 91.9%; in test [14] it was 147%; in test [15], 101%; in [16], 98.6%; in test [17], 87.4%; in test [18] it was 84.3%. Besides, the growth in test [19] was 84.8%.
Consider `CCN(CC)CCOc1ccc(C(=C(c2ccccc2)C2CCCC2)c2ccc(OCCN(CC)CC)cc2)cc1`, for which the growth was -70.2% (active) in test [1]; -5.44% (active) in [2]; 10.3% in [3]; 14.6% in test [4]; 14.6% in test [5]; -82.4% (active) in test [6]. Also, the growth in test [7] was -74.7% (active); in test [8], -56.6% (active); in [9] it was 29%; in test [10], 6.57% (active); in test [11], 48.4%; in test [12], 6.33% (active). For the same compound, the growth in test [13] was 86.5%; in test [14], 74.3%; in [15], 95.3%; in [16], 94.2%; in test [17], 96.5%; in test [18], 8.31% (active). Moreover, the growth in test [19] is 0.859% (active).
As to `N#Cc1c(-c2ccc(F)cc2)cc(-c2c[nH]c3ccccc23)nc1-c1c[nH]c2ccccc12`, the growth in [1] is 99.6%; in test [2] it was 110%; in [3], 98.6%; in test [4], 102%; in test [5], 103%; in [6], 100%. Also, the growth in [7] is 98.3%; in test [8], 107%; in test [9], 107%; in test [10], 96.1%; in test [11], 92.8%; in test [12], 98.8%. Moreover, the growth in test [13] was 84.7%; in test [14], 128%; in test [15], 102%; in [16], 92.5%; in test [17], 89.4%; in [18], 102%. In addition, the growth in [19] was 103%.
As for `COc1cc2oc(-c3cccc(NC(=O)[C@@H](N)C(C)C)c3)cc(=O)c2c(OC)c1OC`, the growth in test [1] was 97.9%; in [2] it was 107%; in [3], 124%; in test [4] it was 95.4%; in test [5] it was 106%; in test [6], 99.1%. The growth in test [7] was 91.3%; in test [8], 94.4%; in test [9] it was 111%; in test [10], 102%; in test [11], 98.4%; in test [12] it was 101%. Moreover, the growth in [13] was 76.3%; in test [14], 97.7%; in test [15], 100%; in [16], 91.1%; in test [17] it was 95.7%; in test [18] it was 97.9%. Further, the growth in test [19] was 99.9%.
`COc1cccc(N2CCN(C3=C(Cl)C(=O)c4ncccc4C3=O)CC2)c1`: the growth was 42.3% in test [1]; 108% in test [2]; 85.1% in test [3]; 90.8% in test [4]; 78.7% in test [5]; 97.3% in test [6]. Also, the growth in [7] was 84.3%; in test [8] it was 28.6%; in test [9], 105%; in test [10] it was 98.4%; in test [11], 102%; in [12], 95.8%. Also, the growth in test [13] was 38%; in [14], 126%; in test [15], -23.8% (active); in test [16], 57.8%; in test [17] it was 104%; in test [18], 10% (active). In addition, the growth in test [19] was 18.2%.
With `O=C(CCCCCCN1CC(=O)N2[C@@H](c3ccccc3Br)c3[nH]c4ccccc4c3C[C@H]2C1=O)NO`, the growth in [1] was 90.2%; in [2], 37.2%; in test [3], 21.8%; in test [4], 55.4%; in test [5] it was 56%; in [6], 30%. For the same compound, the growth in test [7] was 21.6%; in [8], -60.4% (active); in test [9], 31.6%; in test [10], 39.3%; in [11] it was 62.5%; in test [12], 66.3%. Besides, the growth in test [13] is 58.4%; in [14], 28.7%; in test [15], 70.2%; in [16], 42.2%; in test [17], 74.7%; in test [18] it was 17.7%. Moreover, the growth in [19] is 6.43% (active).

The record behind these values is PubChem BioAssay (NCI).
